In PubChem BioAssay (NCI):
Compounds without any hit were thinned out: in the full panel of roughly 83,000, 20% have a hit.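 Growth was measured after 48 h exposure to one concentration of compound in 96-well plates. Values under 10 count as active.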 Calls of active or inactive are those of the source.

What was measured:
Test in all cases: NCI-60 one-dose screen, 48 h (100 = growth as untreated, 0 = no growth, -100 = all killed)
Conditions in all cases: 10 µM
SN12C renal = tested on: SN12C renal
UO-31 renal = tested on: UO-31 renal
ACHN renal = tested on: ACHN renal
CAKI-1 renal = tested on: CAKI-1 renal
A498 renal = tested on: A498 renal
CCRF-CEM leukemia = tested on: CCRF-CEM leukemia
MOLT-4 leukemia = tested on: MOLT-4 leukemia
SR leukemia = tested on: SR leukemia
RPMI-8226 leukemia = tested on: RPMI-8226 leukemia
OVCAR-8 ovarian = tested on: OVCAR-8 ovarian
OVCAR-4 ovarian = tested on: OVCAR-4 ovarian
SK-OV-3 ovarian = tested on: SK-OV-3 ovarian
IGROV1 ovarian = tested on: IGROV1 ovarian
OVCAR-3 ovarian = tested on: OVCAR-3 ovarian
HS 578T breast = tested on: HS 578T breast
NCI/ADR-RES ovarian = tested on: NCI/ADR-RES ovarian
T-47D breast = tested on: T-47D breast
OVCAR-5 ovarian = tested on: OVCAR-5 ovarian
TK-10 renal = tested on: TK-10 renal

Measured: growth

CN(C)N=Nc1nn(C(=O)Nc2ccc(Cc3ccccc3)cc2)c2ccccc12
inactive: SN12C renal 58.9% | UO-31 renal 41.9% | ACHN renal 34.3% | CAKI-1 renal 15.5% | A498 renal 82.4% | CCRF-CEM leukemia 64.8% | MOLT-4 leukemia 64.1% | SR leukemia 59.8% | RPMI-8226 leukemia 47.5% | OVCAR-8 ovarian 48.8% | OVCAR-4 ovarian 52.1% | SK-OV-3 ovarian 102% | IGROV1 ovarian 84.8% | OVCAR-3 ovarian 45.7% | HS 578T breast 100% | NCI/ADR-RES ovarian 46.6% | T-47D breast 24.3%

COc1cc(C(=O)/C=C/c2cc(-c3cc(OC)c(OC)c(OC)c3)n[nH]2)cc(OC)c1OC
active: SN12C renal 2.09% | UO-31 renal -77.2% | ACHN renal -25.8% | CAKI-1 renal 8.9% | CCRF-CEM leukemia -23.8% | MOLT-4 leukemia 7.64% | SR leukemia -7.98% | RPMI-8226 leukemia -46.1% | OVCAR-8 ovarian 8.1% | IGROV1 ovarian -20% | OVCAR-3 ovarian 7.64% | T-47D breast -26.1%
inactive: A498 renal 29.2% | OVCAR-5 ovarian 44.9% | OVCAR-4 ovarian 34.2% | SK-OV-3 ovarian 47.3% | HS 578T breast 62.4% | NCI/ADR-RES ovarian 34.6%

Cc1ccc(-c2n[nH]c(=O)c3noc(-c4ccc(C)cc4)c23)cc1
inactive: SN12C renal 47% | UO-31 renal 20.3% | ACHN renal 33.9% | CAKI-1 renal 16.9% | A498 renal 13.8% | MOLT-4 leukemia 44.2% | SR leukemia 10.2% | RPMI-8226 leukemia 11.8% | OVCAR-8 ovarian 43.3% | OVCAR-5 ovarian 66.2% | OVCAR-4 ovarian 59.4% | SK-OV-3 ovarian 21.4% | IGROV1 ovarian 53.5% | HS 578T breast 21.9% | NCI/ADR-RES ovarian 32.5% | T-47D breast 28.6%
active: OVCAR-3 ovarian -13.3%

COc1cc(Cl)cc(-c2nn(-c3cccc(NC(=O)c4ccc(Cl)c(Cl)c4)c3)cc2-c2ccncc2)c1
inactive: SN12C renal 69.6% | UO-31 renal 43.5% | ACHN renal 63.9% | CAKI-1 renal 63.6% | CCRF-CEM leukemia 59.2% | MOLT-4 leukemia 54.9% | SR leukemia 43.6% | RPMI-8226 leukemia 46% | OVCAR-8 ovarian 58.4% | OVCAR-5 ovarian 79.2% | OVCAR-4 ovarian 58.6% | SK-OV-3 ovarian 80.1% | IGROV1 ovarian 71.6% | OVCAR-3 ovarian 53.4% | HS 578T breast 63.6% | NCI/ADR-RES ovarian 61.4% | T-47D breast 63.2%
active: A498 renal -0.943%

COc1cc(/C=C/C(=O)c2ccc(Cl)cc2)ccc1OS(=O)(=O)c1ccc(C)cc1
active: MOLT-4 leukemia -2.36% | SR leukemia -13.8% | RPMI-8226 leukemia -16.7%
inactive: SN12C renal 86.6% | UO-31 renal 74.2% | ACHN renal 94.3% | CAKI-1 renal 82.5% | A498 renal 86.3% | CCRF-CEM leukemia 12.9% | OVCAR-8 ovarian 83.8% | OVCAR-5 ovarian 111% | OVCAR-4 ovarian 92.5% | SK-OV-3 ovarian 96.8% | IGROV1 ovarian 97.9% | OVCAR-3 ovarian 80.7% | HS 578T breast 129% | NCI/ADR-RES ovarian 81.4% | T-47D breast 76.8%

CC1CC(=O)OC(C)C1 (configuration not stated)
inactive: SN12C renal 109% | UO-31 renal 94.1% | ACHN renal 110% | CAKI-1 renal 93% | A498 renal 96.1% | RPMI-8226 leukemia 104% | OVCAR-8 ovarian 104% | OVCAR-4 ovarian 97.6% | SK-OV-3 ovarian 101% | IGROV1 ovarian 107% | OVCAR-3 ovarian 116% | HS 578T breast 112% | NCI/ADR-RES ovarian 112% | T-47D breast 107%

O=c1[nH]c(-c2ccc(Cl)cc2)nc2sc3c(c12)CCCC3
inactive: SN12C renal 52.5% | UO-31 renal 78.8% | ACHN renal 53.3% | CAKI-1 renal 13.4% | A498 renal 86.6% | CCRF-CEM leukemia 12.3% | MOLT-4 leukemia 49.4% | RPMI-8226 leukemia 96.7% | OVCAR-8 ovarian 68% | OVCAR-4 ovarian 86.2% | SK-OV-3 ovarian 92% | IGROV1 ovarian 82.1% | OVCAR-3 ovarian 101% | HS 578T breast 104% | NCI/ADR-RES ovarian 81.8% | T-47D breast 64.4%
active: SR leukemia 0.705%

O=C(c1ccc(Cl)cc1Cl)N1CCOCC1
inactive: SN12C renal 105% | UO-31 renal 83.4% | TK-10 renal 101% | ACHN renal 103% | A498 renal 91.2% | CCRF-CEM leukemia 106% | MOLT-4 leukemia 99.1% | RPMI-8226 leukemia 95.9% | OVCAR-8 ovarian 104% | OVCAR-5 ovarian 96% | OVCAR-4 ovarian 98.9% | SK-OV-3 ovarian 98.5% | IGROV1 ovarian 105% | OVCAR-3 ovarian 109% | HS 578T breast 107% | NCI/ADR-RES ovarian 96.5% | T-47D breast 92.3%

CSc1nc(=O)n(Cc2ccc(F)cc2)c(=O)n1Cc1ccc(C)cc1
inactive: SN12C renal 96.3% | UO-31 renal 80.1% | ACHN renal 101% | CAKI-1 renal 84.9% | A498 renal 106% | CCRF-CEM leukemia 98.5% | MOLT-4 leukemia 92.4% | SR leukemia 84.4% | RPMI-8226 leukemia 99.2% | OVCAR-8 ovarian 97.6% | OVCAR-5 ovarian 102% | OVCAR-4 ovarian 98.4% | SK-OV-3 ovarian 98.7% | IGROV1 ovarian 107% | OVCAR-3 ovarian 101% | HS 578T breast 109% | NCI/ADR-RES ovarian 86.6% | T-47D breast 87%

COc1ccc(C(=O)/C=C/c2cc(-c3cc(OC)c(OC)c(OC)c3)n[nH]2)cc1
active: UO-31 renal 5.28% | CAKI-1 renal 4.76% | CCRF-CEM leukemia -35.9% | MOLT-4 leukemia 3.23% | SR leukemia -39.7% | RPMI-8226 leukemia -38.8%
inactive: SN12C renal 25.1% | ACHN renal 58.6% | A498 renal 62.2% | OVCAR-8 ovarian 16.1% | OVCAR-5 ovarian 47.8% | OVCAR-4 ovarian 45.6% | SK-OV-3 ovarian 25.7% | IGROV1 ovarian 43.2% | OVCAR-3 ovarian 11.1% | HS 578T breast 71.3% | NCI/ADR-RES ovarian 25.9%

FC(F)(F)c1ccc2nc(-c3nc(-c4ccccc4)n4ccccc34)[nH]c2c1
active: OVCAR-4 ovarian -3.4%
inactive: SN12C renal 53% | UO-31 renal 80.9% | ACHN renal 81.1% | CAKI-1 renal 99.9% | A498 renal 107% | CCRF-CEM leukemia 52% | MOLT-4 leukemia 47.8% | SR leukemia 19.6% | RPMI-8226 leukemia 51.6% | OVCAR-8 ovarian 17.3% | OVCAR-5 ovarian 85.6% | SK-OV-3 ovarian 52.8% | IGROV1 ovarian 67.7% | OVCAR-3 ovarian 79.1% | HS 578T breast 103% | NCI/ADR-RES ovarian 44.4% | T-47D breast 48.3%

c1ccc([I+]c2ccccc2)cc1
inactive: SN12C renal 96.7% | UO-31 renal 45.9% | ACHN renal 77.1% | CAKI-1 renal 37.3% | A498 renal 65% | CCRF-CEM leukemia 51.5% | MOLT-4 leukemia 62.9% | RPMI-8226 leukemia 46.7% | OVCAR-8 ovarian 39.2% | OVCAR-5 ovarian 85.2% | OVCAR-4 ovarian 66% | SK-OV-3 ovarian 68.7% | IGROV1 ovarian 45.6% | OVCAR-3 ovarian 62.7% | HS 578T breast 116% | NCI/ADR-RES ovarian 91.5% | T-47D breast 76.8%

O=C(Nc1cccc(-n2cc(-c3ccncc3)c(-c3ccc(O)c(Cl)c3)n2)c1)Nc1cccc(C(F)(F)F)c1
active: UO-31 renal -9.43% | ACHN renal 8.15% | CAKI-1 renal -14.5% | CCRF-CEM leukemia -0.796% | MOLT-4 leukemia -25% | SR leukemia -16.7% | RPMI-8226 leukemia -29.4% | OVCAR-8 ovarian -49.9% | OVCAR-4 ovarian 2.73% | SK-OV-3 ovarian 4.94% | IGROV1 ovarian -1.92% | OVCAR-3 ovarian -6.21% | HS 578T breast -4.27% | T-47D breast -23.6%
inactive: SN12C renal 10.3% | A498 renal 76.6% | OVCAR-5 ovarian 38.1% | NCI/ADR-RES ovarian 11.4%

COc1cc(Cl)cc(-c2nn(-c3cccc(NC(=O)c4ccc(N5CCOCC5)c(C(F)(F)F)c4)c3)cc2-c2ccncc2)c1
inactive: SN12C renal 79.8% | UO-31 renal 40.7% | ACHN renal 50.1% | CAKI-1 renal 46.7% | A498 renal 31.5% | CCRF-CEM leukemia 31.7% | MOLT-4 leukemia 38.3% | SR leukemia 18.4% | RPMI-8226 leukemia 25.2% | OVCAR-8 ovarian 42.1% | OVCAR-5 ovarian 78.4% | OVCAR-4 ovarian 67.9% | SK-OV-3 ovarian 75.7% | IGROV1 ovarian 96.5% | OVCAR-3 ovarian 69.4% | HS 578T breast 40.7% | NCI/ADR-RES ovarian 46.1% | T-47D breast 49.2%
